# From PubChem BioAssay
# CR mimetic SO – reduction of superoxide in aged yeast, primary screen, HTS. S. cerevisiae aged cells, superoxide DHE fluorescence; active compounds read low. superoxide response (% of plate mean), % at 10 µM. 330,000 compounds, 0.18% hits. AID 2690, 2010;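 active = superoxide response under a set limit, about three screen SD below normal, cut at about 65% in these data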;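 also: yeast aged for seven days with compound at 30 °C before DHE staining; 100% = average MFI of all compound-treated wells on the plate with controls excluded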
# ATG4B inh – ATG4B protease inhibitors, primary screen, biochemical, fluorescence, uHTS. ATG4B cleavage of LC3-PLA2, NBD-HPC fluorescence, 1 h. inhibition, % at 8.33 µM. 340,000 compounds, 0.51% hits. AID 504462, 2011; in the data active = inhibition above about 40%
# GRK2 inh – compounds blocking aptamer binding on GRK2 – biochemical, human GRK2, bead flow cytometry, HTS, primary screen; FAM-aptamer displacement from GRK2; inhibition of aptamer binding, % at 10 µM; 330,000 compounds, 0.59% hits; AID 488847, 2010;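 active = inhibition of aptamer binding above 40%, roughly 3 SD of noise, on plates passing a quality check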;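 also: median bead fluorescence of bound FAM aptamer so fluorescent compounds give negative values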
# Target sequence (P25098 whole entry, looked up): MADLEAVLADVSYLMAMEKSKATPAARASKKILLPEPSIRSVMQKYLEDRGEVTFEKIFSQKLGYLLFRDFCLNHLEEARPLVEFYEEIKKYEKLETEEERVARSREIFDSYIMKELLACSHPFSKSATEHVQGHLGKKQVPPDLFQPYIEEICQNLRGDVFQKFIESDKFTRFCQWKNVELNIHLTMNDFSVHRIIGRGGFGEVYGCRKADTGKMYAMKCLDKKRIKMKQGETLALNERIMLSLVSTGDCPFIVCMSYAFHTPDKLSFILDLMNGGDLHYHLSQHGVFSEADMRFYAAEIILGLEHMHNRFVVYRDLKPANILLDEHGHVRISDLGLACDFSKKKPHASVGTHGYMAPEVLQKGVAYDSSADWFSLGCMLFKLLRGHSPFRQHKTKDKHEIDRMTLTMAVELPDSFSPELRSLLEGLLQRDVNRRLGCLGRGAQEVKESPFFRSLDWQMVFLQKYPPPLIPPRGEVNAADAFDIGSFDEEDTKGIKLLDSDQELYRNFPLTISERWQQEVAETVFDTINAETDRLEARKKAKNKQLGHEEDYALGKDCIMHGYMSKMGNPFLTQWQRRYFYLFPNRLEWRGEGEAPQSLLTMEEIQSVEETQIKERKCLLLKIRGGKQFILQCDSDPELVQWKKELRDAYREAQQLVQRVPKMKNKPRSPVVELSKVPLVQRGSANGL
# Efflux pump mplx – inhibitors of Candida efflux pumps in yeast, primary screen, S. cerevisiae, Nile Red, multiplex. S. cerevisiae Candida pump triplex. inhibition, % at 10 µM. 330,000 compounds, 0.44% hits;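 active = plate passing quality check with inhibition over a set limit, or well fluorescence over plate mean plus 4 SD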;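 also: Nile Red retained in pooled yeast measured as flow cytometry median fluorescence; 0% = buffer negative control and 100% = Enniatin B positive control; higher means more Nile Red kept so more efflux inhibition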
# GRK2 inh confirm – GRK2 aptamer-displacing inhibitors, retest, confirmation, biochemical, cherry pick 1, bead flow cytometry; shares compounds with GRK2 inh; bead-bound GRK2, FAM-aptamer displacement; aptamer displacement, % at 10 µM; 2,000 compounds, 4% hits;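 active = aptamer displacement above 40%, near three times the noise of non-fluorescent compounds, on plates passing quality checks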;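 also: negative values mostly reflect intrinsic compound fluorescence rather than true enhancement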
# Aptamer quench 1 – counter-screen for GRK2 aptamer inhibitors: fluorescent aptamer quenchers | shares compounds with GRK2 inh | 110 tested, under 10 active | AID 504521 | Fluorescent RNA aptamer beads, quenching, flow cytometry; active compounds read high | fluorescence change (kMESF span), kMESF (test concentration not listed);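 active = compounds whose bead fluorescence drops by more than 37 kMESF across the dose range, marking them as dye quenchers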
# FAM quench CP1 – aptamer fluorescence quenching in GRK2 counter-screen | AID 504580 | Carboxyfluorescein RNA aptamer on beads, flow cytometry quenching; active compounds read low | shares compounds with GRK2 inh | 2,000 tested, under 10 active | fluorescence response (% of DMSO), % at 10 µM;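 active = compounds that quench the bead-bound fluorescent RNA probe, cutting fluorescence to under half of the solvent control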;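 also: counterscreen run without GRK2 so only probe quenching by compound is measured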
# GRK2 CP2 – GRK2 aptamer-displacing inhibitors, hit retest, confirmation, biochemical, cherry pick 2, bead flow cytometry. 360 tested, under 10 active. bead-bound GRK2, FAM-aptamer displacement. shares compounds with GRK2 inh. inhibition of aptamer binding, % at 10 µM;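 active = inhibition of aptamer binding above 40%, about triple the noise seen with nonglowing compounds, on plates passing quality control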;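 also: negative values mostly come from compounds that fluoresce themselves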
# FAM quench SP – aptamer fluorescence quenching in GRK2 counter-screen; shares compounds with GRK2 inh; carboxyfluorescein RNA aptamer beads, flow cytometry quenching; active compounds read low; fluorescence response vs DMSO, % at 10 µM; 360 tested, under 10 active;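 active = response vs DMSO under 50%, meaning signal dropped by over half, treated as fluorescence quencher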;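 also: labelled aptamer on streptavidin beads without GRK2 as a quench counter-screen; 100% = bead fluorescence of DMSO wells and lower means quenching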
# FAM quench DR – quenchers of FAM-labeled RNA aptamer fluorescence, dose response, artefact control for GRK2 aptamer binding project, biochemical, powder set 1, flow cytometry. shares compounds with GRK2 inh. Bead-bound FAM RNA aptamer fluorescence quenching; active compounds read low. fluorescence ratio to DMSO, % at 11.1 µM. 35 tested, under 10 active. AID 588496, 2011;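 active = compounds that dim the fluorescent label, raw bead signal shifting by over 33 units between lowest and highest dose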
# Numbers without * were called inactive; · = no result given. The list is not random: actives were taken first. Their share in the collection is about 1.6%.
SMILES,CR mimetic SO,ATG4B inh,GRK2 inh,Efflux pump mplx,GRK2 inh confirm,FAM quench CP1,others
Cc1ccc(C2/C(=C(\O)c3ccc4c(c3)OCCO4)C(=O)C(=O)N2CC2CCCO2)cc1 (configuration not stated),78.2,7.1,0.0,-0.1,·,·,
CCC1Sc2ccc(S(=O)(=O)CCC(=O)N3CCc4ccccc43)cc2NC1=O (configuration not stated),102.6,8.7,57.0*,0.2,2.7,97.2,GRK2 CP2=0.6;FAM quench SP=104.0
O=C(O)c1cccc(Nc2c3ccccc3nc3ccccc23)c1,97.6,-0.3,51.0*,0.2,0.4,94.3,
C=C[C@H]1[C@H](OC2OC(CO)C(O)C(O)C2O)OC=C(C(=O)OC)[C@H]1C[C@H]1CC(=O)C[C@H](CC(=O)CCc2ccc(O)cc2)O1 (some centres not stated),92.1,-18.9,97.0*,0.0,3.1,96.7,
COc1ccc(N2CCN(C(=O)COc3ncnc4ccccc34)CC2)cc1,115.0,-6.9,0.0,0.0,·,·,
CC(C)NC(=O)CC1(C(=O)NCc2ccc(Cl)cc2)CCCC1,102.0,0.3,50.0*,0.2,·,·,GRK2 CP2=-1.1;FAM quench SP=104.0
O=S(=O)(NCCc1ccc(F)cc1)c1ccc(F)cc1Br,99.1,-3.1,0.0,-0.5,·,·,
Cc1cc2ccccc2n1CCNC(=O)C(C)Oc1ccccc1 (configuration not stated),107.0,-27.9,85.0*,0.0,27.7,97.2,Aptamer quench 1=-120;FAM quench DR=101.0
CCC1Sc2ccc(S(=O)(=O)CCC(=O)Nc3ccccc3Cl)cc2NC1=O (configuration not stated),84.6,1.7,1.0,0.1,·,·,GRK2 CP2=27.8;FAM quench SP=98.0
O=C1c2cccc3cccc(c23)C(=O)N1c1nccs1,97.0,5.4,2.0,-0.2,·,·,
Cc1cccc(C)c1NC(=O)COC(=O)CNC(=O)C1CCCCC1,102.9,-7.6,95.0*,-0.2,-0.3,97.9,
CCCCCCCCCC(=O)O,77.8,-11.1,1.0,0.3,·,·,
O=C(COC(=O)c1ccc2ncsc2c1)Nc1cc([N+](=O)[O-])ccc1Cl,93.2,1.8,0.0,-0.2,·,·,
CCOC(=O)c1cnc(SC)nc1Oc1cccc(NS(=O)(=O)c2ccc(Cl)cc2)c1,90.8,-3.5,0.0,0.2,·,·,
CC(=O)c1ccc(OCCCC(=O)Nc2cccc(S(=O)(=O)N3CCCCC3)c2)cc1,117.0,-11.8,0.0,0.0,-1.0,97.8,
CC1CCN(C(=O)COC(=O)/C=C/c2ccc(Br)o2)CC1,94.0,9.0,0.0,0.0,·,·,
CCN(CC)CCNC(=O)CNC(=O)c1nn(-c2ccc(OC)cc2)c(=O)c2ccccc12,98.2,2.8,0.0,0.2,1.1,94.9,
O=C(c1cc(-c2ccncc2)nc2ccc(Br)cc12)N1CCN(c2ccccn2)CC1,105.8,-12.3,93.0*,-0.1,-4.8,98.3,
C=C(C)C(=O)Nc1cccc(C2=NOC3(C2)C[C@@H](C(N)=O)N(C(=O)CC(c2ccccc2)c2ccccc2)C3)c1 (some centres not stated),94.9,-32.6,88.0*,-0.1,80.2*,97.5,Aptamer quench 1=1.5
O=C(NC(Cc1ccccc1)C(=O)O)/C(=C/c1ccc([N+](=O)[O-])cc1)NC(=O)c1ccc(Br)o1 (configuration not stated),94.4,5.0,2.0,0.1,·,·,
CCC(=O)Nc1cccc(C2=NOC3(C2)C[C@H](C(N)=O)N(C(=O)Cc2ccc([N+](=O)[O-])cc2)C3)c1 (some centres not stated),110.9,-7.1,3.0,-0.1,·,·,GRK2 CP2=6.0;FAM quench SP=97.0
C=C(C)C(=O)Nc1cccc(C2=NOC3(C2)C[C@@H](C(N)=O)N(C(=O)/C=C/C=C/C)C3)c1 (some centres not stated),103.0,-12.4,92.0*,0.0,82.5*,100.4,Aptamer quench 1=10.4
CCN(CC)C(=O)Cn1cc(C(=O)C(=O)N2CCc3ccccc32)c2ccccc21,101.3,34.1,40.0,0.2,-0.6,100.0,
COc1cc2c(cc1OC)C(C)N(S(=O)(=O)c1ccc(C)cc1)CC2 (configuration not stated),99.9,-7.4,49.0*,-0.1,-10.5,94.3,
COc1ccccc1CNC(=O)C1COc2ccccc2O1 (configuration not stated),85.6,-3.8,52.0*,-0.7,1.8,99.6,
SMILES,CR mimetic SO,ATG4B inh,GRK2 inh,Efflux pump mplx,GRK2 inh confirm,FAM quench CP1,others
C=CC[C@H](CC(=O)NCCO)C(=O)N[C@H](COC(=O)[C@H](CC=C)CC(=O)OC(C)(C)C)Cc1c[nH]c2ccccc12,109.7,-15.2,2.0,0.6,·,·,
COc1ccc(-n2nc(C(=O)NCC(=O)NCCN(C)C)c3ccccc3c2=O)cc1,85.5,-4.1,23.0,0.0,3.2,93.0,
OC1(c2cccc(C(F)(F)F)c2)CCN(Cc2nnnn2Cc2ccccc2)CC1,116.0,15.9,93.0*,0.1,0.8,94.0,
CN(C)C(=O)COc1ccc2c(-c3ccccc3)cc(=O)oc2c1,99.5,0.2,5.0,-0.1,·,·,
CC(Nc1nc(-c2ccc(F)cc2)cs1)c1nc2cc(Cl)c(N3CCCCC3)cc2n1CCOCCO (configuration not stated),94.2,-7.2,0.0,0.1,-1.4,102.9,
C/C(=C\C(=O)c1ccc(C)cc1)Nc1cccc(O)c1,105.5,-8.6,34.0,0.0,0.5,100.4,
COc1ccc(C(=O)CCC(=O)N2CCN(c3cc(C)ccc3C)CC2)cc1,101.3,3.5,87.0*,0.0,0.7,98.8,
COc1ccc(-c2nn(-c3ccccc3)cc2/C=C2/SC(=S)N(CCC(=O)O)C2=O)c(C)c1,94.3,11.1,80.0*,0.2,-0.4,97.5,
O=C(COC(=O)CNC(=O)C1CCCCC1)Nc1ccccc1,92.3,1.1,0.0,-0.1,·,·,
C=C(C)C(=O)Nc1cccc(C2=NOC3(C2)C[C@H](C(N)=O)N(C(=O)CC#N)C3)c1 (some centres not stated),93.0,2.9,67.0*,0.0,16.2,102.2,Aptamer quench 1=6.5
Cc1ccc(NC(=O)CCS(=O)(=O)c2ccc(Br)cc2)nc1,103.2,-2.9,0.0,0.0,0.6,95.7,
COC(=O)\C(C(C)=O)=C(/C=C/C=C/C=C/N(C)C)N(C)C,91.7,6.5,71.0*,-0.1,35.5,94.9,
COC(=O)C1CCN(S(=O)(=O)c2ccc(Br)s2)CC1,105.4,-9.1,0.0,-0.1,·,·,
Cc1ccc(S(=O)(=O)NC(Cc2ccccc2)C(=O)O)cc1C (configuration not stated),108.1,-0.1,0.0,0.0,·,·,
CCN(Cc1ccc(N(C)C)cc1)C(C)C(=O)Nc1ccc(S(=O)(=O)N2CCCC2)cc1 (configuration not stated),102.9,2.8,3.0,0.2,·,·,
Cc1cc2ccccc2n1CCNC(=O)c1ccc(S(=O)(=O)N2CCCCC2)cc1,92.8,-14.0,83.0*,0.2,84.2*,71.6,Aptamer quench 1=7.5
